DT40 TDP1 no CPT: qHTS for Inhibitors of human tyrosyl-DNA phosphodiesterase 1 (TDP1): qHTS in cells in absence of CPT; DT40 Tdp1-/- hTDP1 cells, no CPT, ATP luminescence, 48 h; Potency, µM (highest dose often 46.2 µM), without a hit: at the highest dose activity change, negative = growth inhibition, most hits filed as inhibitors; 420,000 tested, 15% active; note: potency is the fitted concentration of half-maximal effect; % is set by controls: 0 for no effect and ±100 for the full control effect; nearly all actives have a fitted effect of over 55% in size
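A cellular qHTS used chicken DT40 cells lacking endogenous Tdp1 but carrying stably transfected human TDP1. Compounds were applied without camptothecin, and cell growth kinetics were judged by ATP-dependent luminescence after ≥48 hr.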
DRD3 antagonist: blocks the human D3 dopamine receptor | max response, negative = inhibition, % | D3R cells, DiscoveRx beta-arrestin luminescence, antagonist mode; stronger effect = lower value | P35462 | 360,000 tested, 2.5% active | AID 652054; in the data active = max response below about -50%; inconclusive = no clear call, values can overlap the other calls; note: % is set by controls: 0 for no effect and ±100 for the full control effect
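Cells expressing the human receptor were seeded at 1500 cells/well, incubated overnight at 37 degrees C in 5% CO2, then exposed to library compounds with dopamine controls for 90 minutes at 37 degrees C before luminescent detection.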
DRD3 agonist: D3 dopamine receptor (human) agonism. max activation, %. P35462. D3R DiscoveRx beta-arrestin cells, luminescence, 90 min. 410,000 tested, 0.58% active; in the data active = max activation above about 30%; note: 0% is about no effect
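Agonist-mode cell screen: cells plated at 1500/well and incubated overnight at 37 °C, then exposed to library compounds for 90 min at 37 °C. Detection reagent was added for 30–60 min at room temperature, and luminescence was read.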
ClpP mod: qHTS Assay for Activators of ClpP; Potency, µM (highest dose often 57.5 µM), inactives show at the top dose activity change, negative = active; purified B. subtilis ClpP, FRET peptide cleavage, 20 min; 340,000 tested, 1.9% active; ATP-dependent Clp protease proteolytic subunit (Bacillus subtilis (strain 168)), P80244; AID 651965, 2013; active = well fitted falling curve with a large enough effect; inconclusive = small, poorly fitted or top-dose-only effect; inactive = no such curve, though single readings can be large or run the other way; note: potency is the fitted concentration of half-maximal effect; the source files actives as falling curves though it sought activators and does not explain the sign; nearly all actives have a fitted effect of over 65% in size
Target sequence (P80244 whole entry, looked up): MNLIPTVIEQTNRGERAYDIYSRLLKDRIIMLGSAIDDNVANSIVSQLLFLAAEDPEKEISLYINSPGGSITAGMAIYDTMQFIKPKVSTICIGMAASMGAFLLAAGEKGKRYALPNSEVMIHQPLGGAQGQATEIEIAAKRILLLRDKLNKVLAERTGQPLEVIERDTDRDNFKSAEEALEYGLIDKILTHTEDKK
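Purified B. subtilis ClpP, 10 microg/mL final in Tris/HCl pH8 with KCl, BSA, glycerol and Tween-20, cleaved an Abz/nitrotyrosine-quenched decapeptide. Fluorescence (ex 320, em 430) was read at 0 and 20 min at room temperature. Delta was normalized to 5.8 microM ADEP and DMSO/no-enzyme controls.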
IL1B secr inh: inflammasome signaling inhibition, IL-1 beta readout; 360,000 tested, 4.7% active; activity change, % at 57.5 µM; THP-1 LPS/ATP IL-1B secretion, AlphaLISA, 16 h; stronger effect = lower value; in the data active = activity change below about -50%; inconclusive = mostly about -30% to -49%; note: % is set by controls: 0 for no effect and ±100 for the full control effect
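THP-1 cells pretreated 1 hr with compounds (up to 57.5 uM final), then stimulated with LPS (250 ng/mL final) plus ATP (1.25 mM final); secreted IL-1B measured by AlphaLISA after 16 hr, decreased signal indicating inhibition.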
TDP1 cell CPT: growth inhibition of DT40 Tdp1-/-;hTDP1 cells with camptothecin (screen for TDP1 inhibitors); chicken DT40 Tdp1-/-;hTDP1 cells + 20 nM CPT, ATP luminescence, 48 h; Potency, µM (top dose mostly 46.2 µM), inactives show at the top dose activity change, negative = growth inhibition, usual class: inhibitors; 420,000 tested, 12% active; AID 686979; note: potency is the fitted concentration of half-maximal effect; % is set by controls: 0 for no effect and ±100 for the full control effect; nearly all actives have a fitted effect of over 55% in size
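Chicken DT40 Tdp1-/- cells complemented with human TDP1, 400 cells/well, exposed to compounds plus 20 nM camptothecin for at least 48 h at 37 C; viability read as ATP content by CellTiter-Glo luminescence.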
* hit, by the source's call; ? = inconclusive; nt = no result given. Hits are enriched below; roughly 21% of the tested compounds scored in any of these assays. Unless noted, calls come from the whole dose curve; as a rule, active = well fitted inhibition curve with a large enough effect; inconclusive = small, poorly fitted or top-dose-only effect; inactive = flat fitted curve, though single readings scatter.

SMILES	DT40 TDP1 no CPT	DRD3 antagonist	DRD3 agonist	ClpP mod	IL1B secr inh	TDP1 cell CPT
O=C(NCCCN1CCN(Cc2ccccc2)CC1)c1nnc(Cc2c(F)cccc2Cl)o1	-29%	-16	2	0%	3	-11%
FC(F)(F)c1cc(CN2CC3(CCNCC3)C2)cc(C(F)(F)F)c1	7.3µM*	nt	nt	nt	nt	18µM*
O=C(NC(=S)Nc1nc(-c2ccc(Br)cc2)cs1)c1ccco1	?	-18	-4	nt	7	-18%
CC1=C(/C=C/C(C)=C/C=C/C(C)=C/C(=O)Oc2c(C)c(C)c3c(c2C)CC[C@@](C)(CCC[C@H](C)CCC[C@H](C)CCCC(C)C)O3)C(C)(C)CCC1	-22%	nt	9	nt	nt	-3%
CCOc1ccc(CNC(=O)CN2C(=O)CSc3ccc(S(=O)(=O)N4CCOCC4)cc32)cc1OC	12%	-5	3	-1%	-25	1%
O=C(CCCc1c[nH]c2ccccc12)NCc1ccccc1F	-10%	2	-2	nt	-1	?
CC1=CC(C)(C)Nc2ccc(C)cc21	-9%	-9	6	32µM*	0	-5%
CCCOC(=O)c1ccc(N)cc1	-12%	nt	-2	nt	nt	2%
O=C(Nc1ccc(N2CCOCC2)c(Cl)c1)c1cccnc1	-7%	-5	-6	1%	-15	-26%
Cc1ccc2oc(=O)n(Cc3ccc(F)cc3)c2c1	-21%	6	10	0%	-15	-4%
CCN(CC)C(=O)CSC1=Nc2ccccc2C2=NC(c3ccccc3)C(=O)N12 (centres undefined)	-5%	-62*	0	16µM*	-1	?
Cc1ccc(OCC(=O)Oc2c(C)cccc2C)cc1C	-1%	-10	4	-4%	0	-11%
CC1CN(C(=O)c2cc(S(=O)(=O)N3CCCCC3)ccc2Cl)CC(C)O1 (centres undefined)	12µM*	-8	2	1%	33	16µM*
O=C(Nc1nnc(-c2ccccc2Cl)o1)c1cccnc1	?	-13	-23	2%	11	?
COC(=O)/C(=N/Nc1ccc(C)cc1)N1CCCc2ccccc21	?	-5	-3	-2%	?	12µM*
C=C(C)CNC(=S)N/N=C/c1ccc(NC(C)=O)cc1	-18%	-1	18	nt	11	14%
O=CNCCCc1nc2ccccc2n1Cc1ccccc1	9%	-8	4	-3%	-2	-6%
CC(=O)Nc1ccc(S(=O)(=O)N2CCC3(CC2)OCCO3)cc1	0%	16	4	1%	17	-18%
O=C(NCc1cccc(Cl)c1)c1cnn2c1NC(c1ccco1)CC2C(F)(F)F (centres undefined)	16µM*	7	10	2%	-53*	18µM*
Cc1cc(NS(=O)(=O)c2ccc(NC(=O)Cc3ccc([N+](=O)[O-])cc3)cc2)nc(C)n1	9%	-17	-6	1%	3	8%
C#CCOCCOCCOCCNc1nc(N2CCN(C(=O)CCCCCCCCCCNC(=O)Cn3cc(C[C@@H](C)O)nn3)CC2)nc(N2CCN(C(=O)CCCCCCCCCCNC(=O)[C@@H]([C@H](C)O)n3cc(C)nn3)CC2)n1	7.3µM*	28	-7	0%	8	7.3µM*
Cc1ccc(Cl)cc1N1CCN(CCCNC(=O)c2nnc(Cc3cccc(Cl)c3)o2)CC1	10µM*	nt	-15	-4%	nt	21µM*
CCOc1ccc(OCc2ccc(C(=O)N(CC)CC)cc2)cc1	15µM*	-4	3	1%	0	?
CCSc1nsc(NC(=O)Nc2cccc(OC)c2)n1	?	10	3	nt	-97*	?
N=c1n(CCN2CCCCC2)c2ccccc2n1CC(O)c1ccc(Cl)c(Cl)c1 (centres undefined)	8.2µM*	?	-19	-2%	-68*	3.7µM*
O=C(CCN1C(=O)/C(=C/c2ccc(F)cc2)SC1=S)NCCc1ccc(O)cc1	?	11	-4	1%	3	-13%
CCN(CC(=O)Nc1c(F)cccc1F)C(=O)c1ccc(COc2ccccc2)cc1	?	1	3	1%	8	?
CCOC(=O)c1c(CN2CCN(C)CC2)oc2ccc(OC)cc12	-5%	-57*	-14	-25%	?	-1%
COc1ccccc1C(CNC(=O)c1cccc(S(=O)(=O)Nc2ccc(C)cc2)c1)N1CCCC1 (centres undefined)	?	-9	-19	0%	?	?

High-throughput results: PubChem BioAssay, National Center for Advancing Translational Sciences (NCATS)
